{"source": "PubChem BioAssay (Tox21)", "note": "Results filed as inconclusive are left out. Active and inactive are the calls of the source. Calls follow the shape of the dose curve; as a rule, active = well fitted cell-killing curve with a large enough effect in the repeat runs; inconclusive = weak or mixed curves, or effect the other way; inactive = flat fitted curve, though single readings scatter. % is scaled to controls: 0 for no effect and ±100 for the full control effect."}
{"experiment": "cAMP Responsive Elements (CRE) small molecule antagonists, cell-based qHTS assay: qHTS cell viability counter screen (AID 2060913); also: nearly all actives have a fitted effect of over 40% in size", "conditions": "CRE-bla HEK293T viability, CellTiter-Glo luminescence, 5 h; series mostly up to 92.4 µM; viability change, negative = cytotoxic: at the top concentration", "in_short": "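CRE-bla HEK293T cells (2,000/well, 18 h) given compound plus NKH477 0.25 uM final for 3 h at 37C; viability counter-screen by CellTiter-Glo luminescence in same wells after 30 min.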"}
{"compound": "Cc1ccc(N)cc1N", "Potency": "inactive"}
{"compound": "CN(C)CCc1ccc(O)cc1", "viability change, negative = cytotoxic": "7.44% [at 42.5 µM] (inactive)"}
{"compound": "Clc1ccc(Oc2ccccc2)cc1", "viability change, negative = cytotoxic": "-7.21% (inactive)"}
{"compound": "CCC[N+](CCC)(CCC)CCC", "viability change, negative = cytotoxic": "3.26% (inactive)"}
{"compound": "CC(=O)CCC(C)=O", "viability change, negative = cytotoxic": "7.26% (inactive)"}
{"compound": "CC(C)(OOC(C)(C)c1ccccc1)c1ccccc1", "Potency": "inactive"}
{"compound": "Clc1ccc(C(Cl)(Cl)Cl)c(Cl)c1", "viability change, negative = cytotoxic": "-10.5% (inactive)"}
{"compound": "Cc1ccccc1CCl", "viability change, negative = cytotoxic": "3.85% (inactive)"}
{"compound": "CC#Cc1cc(C)nc(Nc2ccccc2)n1", "viability change, negative = cytotoxic": "-0.342% (inactive)"}
{"compound": "Cc1cccc(C#N)c1", "viability change, negative = cytotoxic": "-12% (inactive)"}
{"compound": "CC1CCCCC1NC(=O)Nc1ccccc1", "note": "(stereo not given)", "viability change, negative = cytotoxic": "-13.6% (inactive)"}
{"compound": "C1=Cc2cccc3cccc1c23", "Potency": "inactive"}
{"compound": "CC(C)(c1ccc(OCC2CO2)cc1)c1ccc(OCC2CO2)cc1", "note": "(stereo not given)", "Potency": "inactive"}
{"compound": "Cc1nc(N)nc(N)n1", "viability change, negative = cytotoxic": "0.0165% (inactive)"}
{"compound": "CC(O)CCl", "note": "(stereo not given)", "viability change, negative = cytotoxic": "2.25% (inactive)"}
{"experiment": "cAMP Responsive Elements (CRE) small molecule agonists, cell-based qHTS assay: qHTS cell viability counter screen (AID 2060914); also: nearly all actives have a fitted effect of over 50% in size; also: potency is read from the fitted curve at half-maximal effect", "conditions": "CRE-bla HEK293T viability, CellTiter-Glo luminescence, 5 h; series mostly up to 92.4 µM; activity change, negative = cytotoxicity: at the top concentration", "in_short": "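Cells are seeded and incubated 18 h, treated with compounds in DMSO for 3 h, read for the bla reporter, then given CellTiter-Glo; luminescence is measured after 30 min at room temperature.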"}
{"compound": "OC(O)C(Cl)(Cl)Cl", "Potency": "inactive"}
{"compound": "COCC(=O)N(c1c(C)cccc1C)[C@H](C)C(=O)OC", "activity change, negative = cytotoxicity": "7.55% (inactive)"}
{"compound": "Cc1ccccc1[N+](=O)[O-]", "Potency": "inactive"}
{"compound": "CNC(=O)Oc1ccccc1OC(C)C", "Potency": "inactive"}
{"compound": "CCC1(c2ccccc2)C(=O)N(COC)C(=O)N(COC)C1=O", "activity change, negative = cytotoxicity": "2.26% [at 42.5 µM] (inactive)"}
{"compound": "O=C(Cl)OCCOCCOC(=O)Cl", "activity change, negative = cytotoxicity": "-1.83% (inactive)"}
{"compound": "NC(=O)OCCCc1ccccc1", "activity change, negative = cytotoxicity": "15.5% [at 42.5 µM] (inactive)"}
{"compound": "C[N+](C)(C)CCOC(=O)C(O)(c1ccccc1)c1ccccc1", "activity change, negative = cytotoxicity": "1.06% [at 42.5 µM] (inactive)"}
{"compound": "O=C1CCCO1", "Potency": "inactive"}
{"compound": "C=CCOC(=O)c1ccccc1N", "activity change, negative = cytotoxicity": "-3.46% (inactive)"}
{"compound": "O=C(O)c1cc[c]([Hg][Cl])cc1", "activity change, negative = cytotoxicity": "24.3% (inactive)"}
{"compound": "O=C(Cl)C(Cl)Cl", "activity change, negative = cytotoxicity": "-3.88% (inactive)"}
{"compound": "O=C(Nc1ccc(Br)cc1)c1cc(Br)cc(Br)c1O", "Potency": "inactive"}
{"compound": "ClC1=C(Cl)C2(Cl)C3C(Cl)C(Cl)CC3C1(Cl)C2(Cl)Cl", "note": "(stereo not given)", "Potency": "54.5 µM (active)"}
{"compound": "CCCCN(CCCC)C(=S)S", "activity change, negative = cytotoxicity": "-2.39% (inactive)"}
{"compound": "Nc1ccncc1", "Potency": "inactive"}
{"compound": "CCCCCc1cc(O)cc(O)c1", "activity change, negative = cytotoxicity": "4.31% (inactive)"}
{"compound": "COc1ccc(/C(=C/C(=O)N2CCOCC2)c2ccc(Cl)cc2)cc1OC", "activity change, negative = cytotoxicity": "5.08% (inactive)"}
{"compound": "O=C1OC(=O)C2C1C1(Cl)C(Cl)=C(Cl)C2(Cl)C1(Cl)Cl", "note": "(stereo not given)", "activity change, negative = cytotoxicity": "-1.77% (inactive)"}
{"compound": "O=[N+]([O-])c1ccccc1", "Potency": "inactive"}
{"compound": "CCCN1CCC[C@@H]2Cc3[nH]ncc3C[C@H]21", "activity change, negative = cytotoxicity": "7.21% [at 42.5 µM] (inactive)"}
{"compound": "CC(O)(CS(=O)(=O)c1ccc(F)cc1)C(=O)Nc1ccc(C#N)c(C(F)(F)F)c1", "note": "(stereo not given)", "activity change, negative = cytotoxicity": "-1.48% [at 42.5 µM] (inactive)"}
{"compound": "O=c1nc(O)n(Cl)c(=O)n1Cl", "Potency": "inactive"}
{"compound": "C1=CCC=C1", "activity change, negative = cytotoxicity": "0.14% (inactive)"}
{"compound": "Cc1c([N+](=O)[O-])cc2c(c1[N+](=O)[O-])C(C)(C)CC2(C)C", "activity change, negative = cytotoxicity": "-0.321% (inactive)"}
{"compound": "Cc1ccc(N)cc1N", "Potency": "inactive"}
{"compound": "CN(C)CCc1ccc(O)cc1", "activity change, negative = cytotoxicity": "-5.95% [at 42.5 µM] (inactive)"}
{"compound": "Clc1ccc(Oc2ccccc2)cc1", "activity change, negative = cytotoxicity": "-0.765% (inactive)"}
{"compound": "CCC[N+](CCC)(CCC)CCC", "activity change, negative = cytotoxicity": "7.23% (inactive)"}
{"compound": "CC(=O)CCC(C)=O", "activity change, negative = cytotoxicity": "-0.22% (inactive)"}
{"compound": "CC(C)(OOC(C)(C)c1ccccc1)c1ccccc1", "Potency": "inactive"}
{"compound": "Clc1ccc(C(Cl)(Cl)Cl)c(Cl)c1", "activity change, negative = cytotoxicity": "4.59% (inactive)"}
{"compound": "Cc1ccccc1CCl", "activity change, negative = cytotoxicity": "11.4% (inactive)"}
{"compound": "CC#Cc1cc(C)nc(Nc2ccccc2)n1", "activity change, negative = cytotoxicity": "-14.8% (inactive)"}
{"compound": "Cc1cccc(C#N)c1", "activity change, negative = cytotoxicity": "-3.11% (inactive)"}
{"compound": "CC1CCCCC1NC(=O)Nc1ccccc1", "note": "(stereo not given)", "activity change, negative = cytotoxicity": "-1.2% (inactive)"}
{"compound": "C1=Cc2cccc3cccc1c23", "Potency": "inactive"}
{"compound": "CC(C)(c1ccc(OCC2CO2)cc1)c1ccc(OCC2CO2)cc1", "note": "(stereo not given)", "Potency": "inactive"}
{"compound": "Cc1nc(N)nc(N)n1", "activity change, negative = cytotoxicity": "0% (inactive)"}
{"compound": "CC(O)CCl", "note": "(stereo not given)", "activity change, negative = cytotoxicity": "9.05% (inactive)"}
